In PubChem BioAssay (NCI):
This is part of a sample that, as a whole, favours compounds with a hit. Of some 83,000 tested, about 20% had one in any assay.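 Each cell line was grown in a 96-well plate and treated with one concentration of compound for 48 hours. Values below 10 were considered active.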 A number with no mark means an inactive call. Activity calls are given as the source filed them.

Assays:
Test in all cases: NCI-60 one-dose screen, 48 h (100 = growth as untreated, 0 = no growth, -100 = all killed)
Conditions in all cases: 10 µM unless noted
NCI/ADR-RES ovarian = tested on: NCI/ADR-RES ovarian
BT-549 breast = tested on: BT-549 breast
MDA-MB-435 melanoma = tested on: MDA-MB-435 melanoma
SW-620 colon = tested on: SW-620 colon
MCF7 breast = tested on: MCF7 breast
HCT-116 colon = tested on: HCT-116 colon
KM12 colon = tested on: KM12 colon
T-47D breast = tested on: T-47D breast
HCC-2998 colon = tested on: HCC-2998 colon

| Compound | growth (NCI/ADR-RES ovarian) | growth (BT-549 breast) | growth (MDA-MB-435 melanoma) | growth (SW-620 colon) | growth (MCF7 breast) | growth (HCT-116 colon) | growth (KM12 colon) | growth (T-47D breast) | growth (HCC-2998 colon) |
| --- | --- | --- | --- | --- | --- | --- | --- | --- | --- |
| COC1CC2c3ccccc3C1C(C)=[N+]2C (stereo not drawn) | 78.7% | 87.4% | 100% | 104% | 97.3% | 103% | 104% | – | – |
| C/C(CC(C)(C)N1CC1)=N\NC(=O)Nc1cccc2ccccc12 | – | 68.5% | 79.6% | 52.3% | 24.9% | 46.5% | 75.9% | 55.8% | 75.3% |
| CCOC(=O)[C@@H](C)C[C@H](Cc1ccccc1)NC(=O)c1csc([C@@H](C[C@H](C(C)C)N(C)C(=O)CNC(=O)[C@H]2CCCCN2C)OC(C)=O)n1 | 74.7% | – | -63.8% (active) | 24.5% | 17.9% | 3.7% (active) | 12% | – | 8.98% (active) |
| C=CCCCCCCCCC(=O)[O-].C=CCCCCCCCCC(=O)[O-].[Zn+2] | 99.2% | – | 100% | 102% | 108% | 101% | 94.3% | – | 107% |
| CCCCCCCCCCCCCC[P+](CCCCCC)(CCCCCC)CCCCCC | -10.5% (active) | – | -81% (active) | -86.3% (active) | -51.8% (active) | -70.8% (active) | -100% (active) | – | -24.4% (active) |
| O=C([O][Hg][CH2]C1OCCOC1[CH2][Hg][O]C(=O)c1ccccc1)c1ccccc1 (stereo not drawn) | 28.7% | 75.5% | 93.6% | -82.4% (active) | -31.7% (active) | -95.2% (active) | 107% | – | 108% |
| NC1CC2CCCCC2CC1(O)c1ccccc1 (stereo not drawn) | – | 102% | 105% | 101% | 96.1% | 93.7% | – | 99.5% | 109% |
| O=[As](O)(O)c1ccccc1[As](=O)(O)O | 104% | 116% | 98.8% | 112% | 98% | 107% | 105% | – | 101% |
| O=C1C2C(C(=O)[N]1[Hg][c]1ccccc1)C1(Cl)C(Cl)=C(Cl)C2(Cl)C1(Cl)Cl (stereo not drawn) | 40.6% | -89% (active) | -78% (active) | -78.4% (active) | -55.3% (active) | -77.7% (active) | 74.6% | – | 11.7% |
| C1CCC([PH+](C2CCCCC2)C2CCCCC2[PH+](C2CCCCC2)C2CCCCC2)CC1.[Au].[CH-]1CCCCC1CC1CCCC[N-]1 (stereo not drawn) | – | – | -39.2% (active) | -24% (active) | -44.2% (active) | -65.8% (active) | -70.2% (active) | 7.94% (active) | -92.5% (active) |
| Cc1cccc(N2CCN(C(C)C#N)CC2)c1 (stereo not drawn) | 96.9% | 92.4% | 98.4% | – | 99.3% | 108% | 108% | – | 96.9% |
| CC1=C(O)[C@@](C)(CCCCC[C@H](C)CCCCc2ccc(O)cc2)OOC1=O | 88.5% | – | 82.6% | 109% | 98.8% | 88.6% | 90.1% | – | 115% |
| COc1ccc(/C(C)=C(\c2ccc(OCCN3CCOCC3)cc2)c2ccc(OC(=O)Cc3ccccc3)cc2)cc1 | 102% | – | 107% | 111% | 71.7% | 104% | 103% | – | 102% |
| Cc1ccccc1NC(=NCCCN1CC1)Nc1ccccc1C | – | 104% | 93% | 87.1% | 68.9% | 79.8% | 94.6% | 74.5% | 102% |
| CCOC(=O)CCC(NC(=O)C(Cc1ccc(N(CCCl)CCCl)cc1)NC=O)C(=O)OCC (stereo not drawn) | 67.2% | 69.6% | 21.1% | 51.5% | 22.1% | 61.5% | 82.7% | – | 46.9% |
| Clc1cccc(Cl)c1Cl | 105% | 102% | 105% | 105% | 93.5% | 98.9% | 100% | – | 99.8% |

| Compound | growth (NCI/ADR-RES ovarian) | growth (BT-549 breast) | growth (MDA-MB-435 melanoma) | growth (SW-620 colon) | growth (MCF7 breast) | growth (HCT-116 colon) | growth (KM12 colon) | growth (T-47D breast) | growth (HCC-2998 colon) |
| --- | --- | --- | --- | --- | --- | --- | --- | --- | --- |
| N/C(=N/N=C/c1ccncc1)N[N+](=O)[O-] | 104% | 89.6% | 105% | 106% | 99.1% | 102% | 100% | – | 109% |
| O=C(N/N=C\c1ccc(N(CCCl)CCCl)cc1Cl)c1cccnc1 | 86.4% | 90.7% | 104% | 79.2% | 34.4% | 43% | 102% | – | 76.8% |
| ClCCN(CCCl)c1nc(Cl)c(C2CC(c3ccccc3)=NN2c2cc(Cl)cc(Cl)c2)s1 (stereo not drawn) | 103% | 107% | 109% | 98.5% | 97.5% | 98.1% | 100% | – | 105% |
| COc1ccc2c(c1)c(C1(O)CC(CSC#N)OC1=O)cn2C(=O)c1ccc(Cl)cc1 (stereo not drawn) | 92.5% | 97.6% | 98.9% | 105% | 91.6% | 97% | 97.7% | – | 95.1% |
| C1CCC([PH+](C2CCCCC2)C2CCCCC2[PH+](C2CCCCC2)C2CCCCC2)CC1.O=C(C1[CH-]CCCC1)C1CCCC[N-]1.[Au] (stereo not drawn) | – | -14.7% (active) | -43.6% (active) | 2.27% (active) | -42.9% (active) | -54% (active) | -60.9% (active) | – | -83% (active) |
| O=C([O][Hg][CH2]C1COCC([CH2][Hg][O]C(=O)c2ccccc2)O1)c1ccccc1 (stereo not drawn) | 106% | 97.4% | 90.2% | -91.2% (active) | 20.9% | – | 102% | – | 114% |
| COc1ccc(C(=O)c2sc3nc4c(cc3c2N)N2CCC4CC2)cc1OC | 79.4% | – | 99.9% | 126% | 84.5% | 86.2% | 97.7% | – | 109% |
| COC(=O)[C@@H](C)C[C@H](Cc1ccccc1)NC(=O)c1csc([C@@H](C[C@H](C(C)C)N(C)C(=O)[C@H](C)NC(=O)[C@H]2CCCCN2C)OC(C)=O)n1 | 87.6% | 47.6% | -33% (active) | 18.4% | – | – | 22.4% | – | 33.8% |
| ClCCN(CCCl)c1ccc(/C=N\N=C\c2ccc(N(CCCl)CCCl)cc2)cc1 | 55.1% | 50.5% | 27.4% | 36.8% | 35.1% | 36.7% | 30.3% | – | 45.7% |
| Cc1c(NS(=O)(=O)c2ccccc2)ccc([N+](=O)[O-])c1Cl | 86.3% | 77.7% | 39.8% | 91.6% | 92.8% | 73.3% | 70.1% | – | – |
| CC[C@H](C)[C@H](NC(=O)N[C@@H](C)c1ccccc1)C(=O)N(C)[C@H](C[C@@H](OC(C)=O)c1nc(C(=O)N[C@@H](Cc2ccccc2)C[C@H](C)C(=O)OC)cs1)C(C)C | 50% | – | -41.7% (active) | 16.8% | 17.5% | 9.92% (active) | 2.6% (active) | – | 23.7% |
| C=CCc1cc2c(cc1OCC)OCO2 | 105% | 82.6% | 109% | 102% | 90.9% | 85.5% | 104% | – | 93.8% |
| COc1cc([N+](=O)[O-])c2nc(C)ccc2c1[N+](=O)[O-] | 105% | 97.4% | 71.3% | 72.7% | 69.1% | 63.5% | 79.8% | – | 107% |
| CS(=O)(=O)CCN1CC2CCCC(C2)C1 | 105% | 92.5% | – | 111% | 92.3% | 94.7% | 111% | – | 99.5% |
| O=C1CCC2(O)[C@@H]3Cc4ccc(O)c5c4[C@]2(CCN3Cc2ccoc2)C1O5 (stereo partly drawn) | – | – | 105% | 102% | 97.5% | 88.1% | 98.2% | 98.1% | 104% |
| CC1(C)N=C(N)N=C(N)N1c1cccc(CCCCc2ccc(Cl)c(S(=O)(=O)F)c2)c1 | 104% | 51.8% | 35.8% | 30.9% | 28.8% | 17.7% | 22.3% | – | 35.1% |
